Whole data set: some 16,000 sequences, median “rpm ratio (pull-down/input)” near 0.5, cut for the highest 2% near 5.5. This is one part of a sample in which the highest values are shown more often than they occur.

The test has as its target T1, MBP-FoxP3dN (Mus musculus, UniProt Q99JB6 188-423).
T1 sequence: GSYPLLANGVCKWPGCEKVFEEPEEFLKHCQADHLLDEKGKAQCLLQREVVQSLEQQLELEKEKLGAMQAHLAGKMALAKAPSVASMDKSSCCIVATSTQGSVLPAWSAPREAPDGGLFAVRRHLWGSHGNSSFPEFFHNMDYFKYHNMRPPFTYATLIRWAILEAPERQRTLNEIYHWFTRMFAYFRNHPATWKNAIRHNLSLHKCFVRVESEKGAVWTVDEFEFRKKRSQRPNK
Nature of the test: PD-seq (MBP pull-down with sequencing); 20 mM Tris-HCl pH 7.5, 100 mM NaCl, 1.5 mM MgCl2, 0.4 uM protein, 0.1 uM dsDNA library, 30 min, room temperature, amylose pull-down; high values mean tight binding. Conditions: protein: recombinant; tags: His6-MBP; chain copies: 2; dsDNA, one strand shown. An outline of the steps: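 Binding is reads-per-million enrichment of pull-down over input, with replicates pooled. It comes from 30 min room-temperature incubation in Tris pH 7.5 buffer with NaCl and MgCl2 of 0.4 µM His6-MBP-tagged, N-terminally truncated mouse FoxP3 or FoxP1 fragment from E. coli with 0.1 µM Klenow-filled degenerate double-stranded DNA library, followed by amylose resin capture, three washes and Illumina sequencing of the released DNA.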
“GATGATTGTTCTCCCAGCTGATGAATTAGATAGCTCGAGTAAACAAATTTTCCTAATCTTTCTGTTCAAGCGCCATCTAC”: the binding signal is 0.537 RPM ratio (pull-down/input).

As to “GATGATTGTTCTCCCAGCTGATGAATTGTACTACTCGAGTAAACAAATTTTCCTAATCTTTCTGTTCAAGCGCCATCTAC”, the binding signal was 0.546 RPM ratio (pull-down/input).

As to “GATGATTGTTCTCCCAGCTGATGAATTTTTAGGATCGAGTAAACAAATTTTCCTAATCTTTCTGTTCAAGCGCCATCTAC”, the binding signal was 0.222 RPM ratio (pull-down/input).

With “GATGATTGTTCTCCCAGCTGATGAATTGATTCGCTCGAGTAAACAAATTTTCCTAATCTTTCTGTTCAAGCGCCATCTAC”, the binding signal is 0.331 RPM ratio (pull-down/input).

With “GATGATTGTTCTCCCAGCTGATGAATTATTTTAGTCGAGTAAACAAATTTTCCTAATCTTTCTGTTCAAGCGCCATCTAC”, the binding signal is 0.414 RPM ratio (pull-down/input).

As to “GATGATTGTTCTCCCAGCTGATGAATTTTTCGCATCGAGTAAACAAATTTTCCTAATCTTTCTGTTCAAGCGCCATCTAC”, the binding signal was 0.898 RPM ratio (pull-down/input).

In the case of “GATGATTGTTCTCCCAGCTGATGAATTTCGGCATTCGAGTAAACAAATTTTCCTAATCTTTCTGTTCAAGCGCCATCTAC”, the binding signal was 5.76 RPM ratio (pull-down/input).

As to “GATGATTGTTCTCCCAGCTGATGAATTCAAGTGTTCGAGTAAACAAATTTTCCTAATCTTTCTGTTCAAGCGCCATCTAC”, the binding signal was 0.65 RPM ratio (pull-down/input).

For the sequence “GATGATTGTTCTCCCAGCTGATGAATTATTTGTTTCGAGTAAACAAATTTTCCTAATCTTTCTGTTCAAGCGCCATCTAC”, the binding signal is 4.2 RPM ratio (pull-down/input).

On to “GATGATTGTTCTCCCAGCTGATGAATTTCCGGTATCGAGTAAACAAATTTTCCTAATCTTTCTGTTCAAGCGCCATCTAC”, for which the binding signal was 0.44 RPM ratio (pull-down/input).

Take “GATGATTGTTCTCCCAGCTGATGAATTTCGAACCTCGAGTAAACAAATTTTCCTAATCTTTCTGTTCAAGCGCCATCTAC”: the binding signal is 0.301 RPM ratio (pull-down/input).

Regarding “GATGATTGTTCTCCCAGCTGATGAATTTGCCATTTCGAGTAAACAAATTTTCCTAATCTTTCTGTTCAAGCGCCATCTAC”, the binding signal was 2.91 RPM ratio (pull-down/input).

For “GATGATTGTTCTCCCAGCTGATGAATTTTTCGCCTCGAGTAAACAAATTTTCCTAATCTTTCTGTTCAAGCGCCATCTAC”, the binding signal is 0.467 RPM ratio (pull-down/input).

For the sequence “GATGATTGTTCTCCCAGCTGATGAATTCGACGCATCGAGTAAACAAATTTTCCTAATCTTTCTGTTCAAGCGCCATCTAC”, the binding signal was 0.992 RPM ratio (pull-down/input).

Consider “GATGATTGTTCTCCCAGCTGATGAATTGCATCCCTCGAGTAAACAAATTTTCCTAATCTTTCTGTTCAAGCGCCATCTAC”, for which the binding signal was 4.21 RPM ratio (pull-down/input).

Consider “GATGATTGTTCTCCCAGCTGATGAATTCTATTTATCGAGTAAACAAATTTTCCTAATCTTTCTGTTCAAGCGCCATCTAC”, for which the binding signal is 6.6 RPM ratio (pull-down/input).

Take “GATGATTGTTCTCCCAGCTGATGAATTATGCAAATCGAGTAAACAAATTTTCCTAATCTTTCTGTTCAAGCGCCATCTAC”: the binding signal was 1.16 RPM ratio (pull-down/input).

On to “GATGATTGTTCTCCCAGCTGATGAATTCTAGGTATCGAGTAAACAAATTTTCCTAATCTTTCTGTTCAAGCGCCATCTAC”, for which the binding signal is 0.464 RPM ratio (pull-down/input).

Turning to “GATGATTGTTCTCCCAGCTGATGAATTTGTGTGCTCGAGTAAACAAATTTTCCTAATCTTTCTGTTCAAGCGCCATCTAC”, the binding signal is 5.67 RPM ratio (pull-down/input).

As to “GATGATTGTTCTCCCAGCTGATGAATTCCGACGATCGAGTAAACAAATTTTCCTAATCTTTCTGTTCAAGCGCCATCTAC”, the binding signal is 0.285 RPM ratio (pull-down/input).

For “GATGATTGTTCTCCCAGCTGATGAATTGCGAATCTCGAGTAAACAAATTTTCCTAATCTTTCTGTTCAAGCGCCATCTAC”, the binding signal was 2.16 RPM ratio (pull-down/input).

Take “GATGATTGTTCTCCCAGCTGATGAATTTGATGTGTCGAGTAAACAAATTTTCCTAATCTTTCTGTTCAAGCGCCATCTAC”: the binding signal was 6.14 RPM ratio (pull-down/input).

Turning to “GATGATTGTTCTCCCAGCTGATGAATTTGAGCATTCGAGTAAACAAATTTTCCTAATCTTTCTGTTCAAGCGCCATCTAC”, the binding signal was 5.36 RPM ratio (pull-down/input).

Take “GATGATTGTTCTCCCAGCTGATGAATTTGTAGCATCGAGTAAACAAATTTTCCTAATCTTTCTGTTCAAGCGCCATCTAC”: the binding signal is 4.88 RPM ratio (pull-down/input).

On to “GATGATTGTTCTCCCAGCTGATGAATTAAGTGAATCGAGTAAACAAATTTTCCTAATCTTTCTGTTCAAGCGCCATCTAC”, for which the binding signal is 0.328 RPM ratio (pull-down/input).

With “GATGATTGTTCTCCCAGCTGATGAATTTTCAACTTCGAGTAAACAAATTTTCCTAATCTTTCTGTTCAAGCGCCATCTAC”, the binding signal is 0.307 RPM ratio (pull-down/input).

In the case of “GATGATTGTTCTCCCAGCTGATGAATTGCGCCACTCGAGTAAACAAATTTTCCTAATCTTTCTGTTCAAGCGCCATCTAC”, the binding signal is 7.19 RPM ratio (pull-down/input).

Consider “GATGATTGTTCTCCCAGCTGATGAATTTACGCACTCGAGTAAACAAATTTTCCTAATCTTTCTGTTCAAGCGCCATCTAC”, for which the binding signal was 0.784 RPM ratio (pull-down/input).

“GATGATTGTTCTCCCAGCTGATGAATTGACCGAATCGAGTAAACAAATTTTCCTAATCTTTCTGTTCAAGCGCCATCTAC”: the binding signal is 0.227 RPM ratio (pull-down/input).

For “GATGATTGTTCTCCCAGCTGATGAATTGCTTTCATCGAGTAAACAAATTTTCCTAATCTTTCTGTTCAAGCGCCATCTAC”, the binding signal is 1.04 RPM ratio (pull-down/input).

“GATGATTGTTCTCCCAGCTGATGAATTTGGCATTTCGAGTAAACAAATTTTCCTAATCTTTCTGTTCAAGCGCCATCTAC”: the binding signal was 6.16 RPM ratio (pull-down/input).

Regarding “GATGATTGTTCTCCCAGCTGATGAATTGTTGTCTTCGAGTAAACAAATTTTCCTAATCTTTCTGTTCAAGCGCCATCTAC”, the binding signal is 5.62 RPM ratio (pull-down/input).

For the sequence “GATGATTGTTCTCCCAGCTGATGAATTGTACCCATCGAGTAAACAAATTTTCCTAATCTTTCTGTTCAAGCGCCATCTAC”, the binding signal was 0.472 RPM ratio (pull-down/input).

These data come from publication PMC12820563, “FoxP3 forms a head-to-head dimer in vivo and stabilizes its multimerization on adjacent microsatellites”.
